Reference: article PMC4336329 (PLoS ONE, 2015)
About 2,200 (0.71%) of roughly 310,000 compounds showed an effect of 50% or more. The effect is printed as a negative number. The entries come from a sample that favours strong results as a whole.

target: human ether-à-go-go-related gene (hERG) potassium channel (human, UniProt Q12809); assay: primary screen, population patch clamp on CHO cells stably expressing hERG; higher = less effect of the substance
Sequence (Q12809 whole entry, looked up): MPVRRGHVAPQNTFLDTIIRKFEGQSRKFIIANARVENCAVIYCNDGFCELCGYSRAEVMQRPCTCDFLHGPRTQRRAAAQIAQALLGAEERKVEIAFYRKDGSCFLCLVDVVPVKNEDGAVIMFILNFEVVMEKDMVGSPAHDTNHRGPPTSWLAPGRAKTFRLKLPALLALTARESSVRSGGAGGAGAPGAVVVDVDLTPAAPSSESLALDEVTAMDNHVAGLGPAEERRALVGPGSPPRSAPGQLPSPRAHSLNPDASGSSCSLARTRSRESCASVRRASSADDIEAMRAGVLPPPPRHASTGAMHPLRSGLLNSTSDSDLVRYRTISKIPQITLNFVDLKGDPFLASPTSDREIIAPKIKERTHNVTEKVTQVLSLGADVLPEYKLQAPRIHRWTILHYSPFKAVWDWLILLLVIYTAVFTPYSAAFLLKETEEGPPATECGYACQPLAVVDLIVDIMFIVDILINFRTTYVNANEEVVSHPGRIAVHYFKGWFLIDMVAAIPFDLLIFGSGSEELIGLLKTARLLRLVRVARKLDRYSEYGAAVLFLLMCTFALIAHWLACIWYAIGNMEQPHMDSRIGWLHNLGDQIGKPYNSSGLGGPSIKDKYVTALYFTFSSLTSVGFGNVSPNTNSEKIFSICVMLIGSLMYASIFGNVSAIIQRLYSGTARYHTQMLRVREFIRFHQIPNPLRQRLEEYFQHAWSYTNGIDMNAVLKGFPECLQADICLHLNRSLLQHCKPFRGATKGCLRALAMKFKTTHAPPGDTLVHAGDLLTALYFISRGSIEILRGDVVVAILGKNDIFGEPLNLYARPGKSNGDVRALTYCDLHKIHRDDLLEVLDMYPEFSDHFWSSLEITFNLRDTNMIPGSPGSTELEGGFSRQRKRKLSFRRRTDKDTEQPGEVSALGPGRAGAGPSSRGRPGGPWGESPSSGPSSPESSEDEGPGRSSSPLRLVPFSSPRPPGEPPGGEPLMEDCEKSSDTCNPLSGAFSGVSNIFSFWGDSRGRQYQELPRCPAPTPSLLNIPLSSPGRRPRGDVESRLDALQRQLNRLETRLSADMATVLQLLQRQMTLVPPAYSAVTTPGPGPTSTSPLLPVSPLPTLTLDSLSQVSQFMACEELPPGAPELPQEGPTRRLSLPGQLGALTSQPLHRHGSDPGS

Compound | hERG current change (%, negative = inhibition) at 1uM
CCN(CC)CC(=O)NN=C(c1ccccc1)c1ccccc1 | -78.2%
COc1cccc(-c2cccc(NC(=O)C3CCN(Cc4cccc(C)n4)CC3)c2)c1 | -46.7%
Cc1ccc(NC(=O)COc2ccc(S(=O)(=O)N3CCOCC3)cc2)cc1 | 13.6%
CCN1C(=O)/C(=C2\C=Cc3cc(C)ccc3N2CC)OC1=S | 14%
COc1ccccc1/C=C1\SC(=O)N(CCC(=O)N2CCCCC2CCO)C1=O (stereo not shown) | 14.7%
O=[N+]([O-])c1ccc(CN2CCCCCC2)cc1 | -0.361%
O=C(Oc1ccc2ccc(=O)oc2c1)c1ccco1 | -53.7%
COc1ccc(Cl)cc1N/C(N)=N/c1nc(C)cc(=O)[nH]1 | 12.3%
c1ccc(-c2oc3ncnc(NCCCN4CCOCC4)c3c2-c2ccccc2)cc1 | 0.244%
Cl.O.O=C(c1ccc(F)cc1)C1CCN(CCn2c(=S)[nH]c3ccccc3c2=O)CC1 | -77.7%
CCOC(=O)c1c(NC(=O)c2ccc(N3C(=O)[C@@H]4[C@H](C3=O)[C@H]3C=C[C@@H]4C3)cc2)sc2c1CCCC2 | 4.8%
O=C(NCCC1CCCCN1S(=O)(=O)c1ccc(F)cc1)C(=O)Nc1ccccc1 (stereo not shown) | 7.03%
COc1ccc(O)c(C(=O)c2cc(C#N)c(=O)n(Cc3ccccc3)c2)c1 | 8.35%
CCn1c(SCC(=O)c2c(N)n(C)c(=O)n(C)c2=O)nnc1-c1ccccc1 | 14.2%
COc1cc(C(=O)Nc2cccc(-c3nc4cc(C)ccc4o3)c2)cc(OC)c1OC | 10.6%
COCCNC(=O)COC(=O)c1cccnc1SC | 12.8%
COc1ccc2[nH]cc(C(O)CN3CCC(C(N)=O)CC3)c2c1 (stereo not shown) | 11.1%
CC(/C=N/NC(=O)c1cc(-c2ccncc2)nc2ccccc12)=C\c1ccco1 | 0.477%
Cc1cc2oc(=O)cc(CN3CCN(Cc4ccc5c(c4)OCO5)CC3)c2cc1C | 0.724%
C=CCNC(=O)c1onc(CSc2cccc(OC)c2)c1C(=O)O | 18.7%
Cc1ncc(CSc2ccc(Cl)cc2)c(CO)c1O | 12.9%
Cc1cc(C)c[n+](CC(=O)c2ccccc2)c1.[Br-] | 20.1%
CCOC(=O)/C(C#N)=N/Nc1ccccc1C#N | 11.2%
Cc1[nH]n(-c2ccc([N+](=O)[O-])cc2)c(=O)c1C=NCCN1CCN(C(=O)c2ccc(F)cc2)CC1 | -81.7%
COc1cccc(/C=C/C(=O)OCC(=O)Nc2cc(C(F)(F)F)ccc2Cl)c1 | 8.68%
Cc1cc(C(=O)N/N=C/c2cccc(Cl)c2Cl)no1 | 3.36%
CCN(C(=O)c1cc2c(=O)n3ccccc3nc2n1CCCOC)C1CCCCC1 | 2.38%
CCc1ccc2c(CN3CCOCC3)cc(=O)oc2c1 | -4.5%

Compound | hERG current change (%, negative = inhibition) at 1uM
O=C(CNS(=O)(=O)c1cccc(C(F)(F)F)c1)Nc1ccccc1F | -2.49%
COc1ccc(C(=O)NC2CC2)cc1OC1CCN(Cc2cc(C)cc(C)c2)CC1 | -57.7%
N#Cc1c(NC(=O)CSc2nc3ccccc3s2)sc2c1CCCC2 | 9.38%
Cc1ccccc1NC(=O)CCN1CCN(C/C=C/c2ccccc2)CC1 | -72%
Cc1cccc(OCC(=O)N2CCN(Cc3ccc([N+](=O)[O-])cc3)CC2)c1.O=C(O)C(=O)O | -60.5%
COc1ccc(CN2CCC(Cc3ccccc3)CC2)cc1OC.O=C(O)C(=O)O | -32.9%
CCOC(=O)c1cc2c(=O)n3cccc(C)c3nc2n(CC(C)C)c1=NC(=O)c1ccco1 | -64.7%
O=C(NCCN1CCOCC1)/C(=C/c1ccccc1)NC(=O)c1ccccc1 | 3.35%
C/C(=N/NC(=O)c1cccnc1)C1=C(O)CC(C)(C)CC1=O | 18.4%
O=C(CSc1nc2ccccc2c(=O)n1Cc1ccco1)N1CCCC1 | -81.3%
CN1CCN(c2ccccc2NC(=O)c2ccc([N+](=O)[O-])cc2Cl)CC1 | 0.769%
Cc1nc2c(C)cccn2c1/C(O)=C1\C(=O)C(=O)N(CCN(C)C)C1c1ccco1 (stereo not shown) | 11.2%
Cc1ccc(S(=O)(=O)Nc2ccc(-c3ccc4nncn4n3)cc2)cc1 | 24.9%
COc1cc(CN(C)CC2CCCN(CCc3cccc(C(F)(F)F)c3)C2)ccc1O (stereo not shown) | 2.96%
O=C(NCc1cccnc1)c1cccn2c(=O)c3sccc3nc12 | -16.3%
Cc1ccc2c(CC(=O)N(C)c3c(N)n(Cc4ccccc4)c(=O)[nH]c3=O)coc2c1 | 8.06%
Nc1nc(CN2CCN(c3ccccn3)CC2)nc(Nc2ccc(Cl)cc2)n1 | -56.2%
CN(C)c1ccc(C(=O)c2ccccc2C(=O)O)c(O)c1 | 13.2%
Cc1cccc(Cn2c(=O)n(CCCC(=O)NCc3ccco3)c(=O)c3ccccc32)c1 | -4.67%
CC(=O)c1ccc(NC(=O)C(C)N2CCN(C/C=C/c3ccccc3)CC2)cc1 (stereo not shown) | -41%
COc1cc(CN2CCC(CO)(Cc3cccc(C(F)(F)F)c3)CC2)ccc1F | -15.9%
COc1ccc(CNC(=O)CCCn2nc(C)c3c(C)n(-c4ccc(C)cc4)nc3c2=O)cc1 | 6.87%
CCc1cc(=O)oc2cc(C)cc(OCC(=O)NCc3ccncc3)c12 | -8.01%
Cc1nc2ccc(Br)cc2c2c1CC(CO)O2 (stereo not shown) | 15.9%
COc1ccc(C(=O)Oc2cc(C)c(CN3CCOCC3)cc2C)cc1OC | -1.52%
CCOC(=O)CC1(NC(=O)c2cc(COc3cccc(OC)c3)on2)CCCCC1 | 10.3%
O=C(c1ccccc1Br)N1CCCC(c2nc(-c3cccs3)no2)C1 (stereo not shown) | 13.2%
